The test in a line: M. tuberculosis growth inhibition, HTS (AID 1259417).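 Further: bacteria grown with compound for 5 days at 37 °C.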 The settings on record: stronger effect = higher value, concentration not given here.
Setting [1] is: M. tuberculosis DsRed fluorescence growth inhibition.
[2] abbreviates: M. tuberculosis growth inhibition.

The campaign covered roughly 1,100 compounds. About 760 (69%) were called active. How the calls were made is not given here. The set was probably picked from earlier hits. Some of the results follow.

Consider `O=[N+]([O-])c1ccc(-c2[nH]c(-c3cccs3)nc2-c2ccccc2)cc1`, for which the inhibition by setting is: under setting [1], -27% (inactive); under setting [2], 4.73%.

As for `Cc1ccc(C(=O)Nc2nc(-c3ccccc3)c(-c3ccccc3)o2)cc1`, the inhibition was 80.4% (active) under setting [1] and 65.6% under setting [2].

For the compound `CSc1ccc(C(CC(=O)c2ccccc2)Nc2ccc(F)cc2)cc1` (stereo not given), the inhibition was 19.6% (inactive) under setting [1] and 21.6% under setting [2].

Regarding `C=CCn1c(=NC(=O)c2ccc([N+](=O)[O-])s2)sc2cc(S(N)(=O)=O)ccc21`, the inhibition under setting [1] was 59.9% (active) and the inhibition under setting [2] amounted to 94.9%.

Consider `O=C(c1ccc(Cl)cc1)c1ccc(CSc2nnc(-c3ccccc3)o2)o1`, for which the inhibition reads like this: under setting [1], 97.4% (active); under setting [2], 96.9%.

In the case of `CCn1ccnc1CN(C)Cc1cn(-c2cc(C)ccc2C)nc1-c1ccccc1`, the inhibition reads like this: under setting [1], 16.9% (inactive); under setting [2], 8.97%.

`CSc1ccc2nc(Nc3nc4ccc(NC(C)=O)cc4s3)sc2c1`: the inhibition under setting [1] was 2.19% (inactive) and the inhibition under setting [2] was 1.87%.

`O=c1oc(-c2ccccc2)cc(Cl)c1Cl`: the inhibition was 61.6% (active) under setting [1] and 74% under setting [2].

Take `Clc1ccc(OCCCCn2ccnc2)cc1Cl`: the inhibition under setting [1] was 100% (active) and the inhibition under setting [2] amounted to 99.3%.

Consider `C=CCSc1nnc(-c2ccc([N+](=O)[O-])cc2)o1`, for which the inhibition was 99.2% (active) under setting [1] and 99.1% under setting [2].

With `CCCCCCc1cc2cc(C(=O)NC)c(=N)oc2cc1O`, the inhibition under setting [1] is -2.33% (inactive) and the inhibition under setting [2] worked out at -16.9%.

`Cc1cc(OCCCn2ccnc2)ccc1Cl`: the inhibition is, setting by setting: under setting [1], 98.9% (active); under setting [2], 99.6%.

On to `COc1cc(CNC23CC4CC(CC(C4)C2)C3)ccc1OCc1ccccc1`, for which the inhibition is 99.4% (active) under setting [1] and 96.2% under setting [2].

On to `C=CCOC(=O)COc1ccc2c(-c3cc4ccccc4oc3=O)cc(=O)oc2c1`, for which the inhibition is 37.7% (active) under setting [1] and 60.7% under setting [2].

For `CCOC(=O)N1CCN(C(=O)CSc2nnc(-c3cc(OC)cc(OC)c3)o2)CC1`, the inhibition was 24.7% (inactive) under setting [1] and 11.7% under setting [2].

As to `CCOC(=O)c1cc(-c2csc(-c3ccc(C(F)(F)F)cc3)n2)on1`, the inhibition is 63.4% (active) under setting [1] and 83.4% under setting [2].

`O=C(CC12CC3CC(CC(C3)C1)C2)Nc1ccc(I)cc1F`: the inhibition runs as follows: under setting [1], 57.6% (active); under setting [2], 24.5%.

With `O=C(c1cccc([N+](=O)[O-])c1)N1N=C(c2ccc(Br)cc2)CC1(O)C(F)(F)F` (stereo not given), the inhibition is 5.59% (inactive) under setting [1] and 21% under setting [2].

In the case of `C1=CC2CC1CC2CN1CCC(N(CCc2ccccc2)Cc2ccccc2)CC1` (stereo not given), the inhibition under setting [1] is 99.4% (active) and the inhibition under setting [2] was found to be 96.9%.

Take `O=C(c1ccccc1)c1ccc(OCC(O)Cn2cnc3ccccc32)cc1` (stereo not given): the inhibition under setting [1] was -0.545% (inactive) and the inhibition under setting [2] is -3.24%.

As for `O=C(Nc1nnc(-c2ccccc2)o1)c1nc2ccccc2s1`, the inhibition reads like this: under setting [1], 94.3% (active); under setting [2], 94.8%.

Regarding `CCN1CCN(c2ccc(NC(=O)CC34CC5CC(CC(C5)C3)C4)cc2Cl)CC1`, the inhibition under setting [1] was 32.7% (active) and the inhibition under setting [2] was determined as 46.9%.

Regarding `CCc1nnc(NC(=O)c2cc3ccccc3oc2=O)s1`, the inhibition runs as follows: under setting [1], 1% (active); under setting [2], 47%.

Turning to `O=C(CC12CC3CC(CC(C3)C1)C2)Nc1ccc(Br)cc1`, the inhibition was 50.7% (active) under setting [1] and 17.6% under setting [2].

With `COC(=O)c1c(NC(=O)c2cc(OC)cc(OC)c2)sc2c1C(C(=O)OC)CC2` (stereo not given), the inhibition was -0.558% (inactive) under setting [1] and -13.8% under setting [2].

Consider `CCOC(=O)CSc1nnc2c3sc4nc(N5CCOCC5)c5c(c4c3ncn12)CC(C)(C)OC5`, for which the inhibition is, setting by setting: under setting [1], 53.1% (active); under setting [2], 74.9%.

For the compound `Cc1cc(Nc2ccccc2)n(-c2nc3ccccc3[nH]2)n1`, the inhibition is 86.8% (active) under setting [1] and 93.2% under setting [2].

For `O=C(CSc1nnc(SCc2cccc3ccccc23)s1)Nc1ccccc1F`, the inhibition is 3.26% (active) under setting [1] and 43.1% under setting [2].

On to `Cc1ccc(-c2nnc(NC(=O)CCOc3ccccc3)o2)c(C)c1`, for which the inhibition was 61.8% (active) under setting [1] and 78.2% under setting [2].

For `O=C(Nc1nnc(-c2ccc(Cl)cc2)o1)C1CCCCC1`, the inhibition is 0.632% (inactive) under setting [1] and 5.51% under setting [2].

For `COc1ccc(NC(=O)C(Cc2c[nH]c3ccccc23)NC(C)=O)cc1` (stereo not given), the inhibition under setting [1] is 93.6% (active) and the inhibition under setting [2] came to 90.1%.

Take `COC(=O)c1ccc2nc(C)cc(Nc3ccc(OCc4ccccc4)cc3)c2c1`: the inhibition under setting [1] was 92.1% (active) and the inhibition under setting [2] turned out to be 99.7%.

Take `Cc1ccc(NC(=O)C(=O)NNC(=O)c2ccco2)cc1Cl`: the inhibition is 6.77% (inactive) under setting [1] and 7.85% under setting [2].

As for `Cc1cc(OCc2nnc(SCC(=O)OC3CCCCC3)o2)ccc1Cl`, the inhibition reads like this: under setting [1], 94% (active); under setting [2], 94.6%.

Regarding `N#Cc1ccc(C(=O)Nc2nnc(-c3ccc4c(c3)CCCC4)o2)cc1`, the inhibition runs as follows: under setting [1], 83.6% (active); under setting [2], 91.1%.

Turning to `O=C(Oc1cccc2cccnc12)c1ccco1`, the inhibition by setting is: under setting [1], 101% (active); under setting [2], 99.7%.

`CCCCOc1ccc(S(=O)(=O)Nc2ccc(I)cc2)cc1`: the inhibition was -1.45% (inactive) under setting [1] and 17.1% under setting [2].

For the compound `Cc1ccc(Oc2cc(NC(=O)CCCn3nc(C)c([N+](=O)[O-])c3C)cc([N+](=O)[O-])c2)cc1`, the inhibition under setting [1] is 0.414% (inactive) and the inhibition under setting [2] is -13.5%.

On to `Cc1cccc(C)c1OCc1nnc(SCC(=O)NCCc2ccccc2)o1`, for which the inhibition is 84.2% (active) under setting [1] and 73.9% under setting [2].

Turning to `CCOC(=O)COc1ccc2c(=O)c(-c3ccccc3)coc2c1`, the inhibition is, setting by setting: under setting [1], 96% (active); under setting [2], 97%.

Regarding `Cc1cccc2sc(NC(=O)c3ccc(C(C)(C)C)cc3)nc12`, the inhibition under setting [1] was 12.6% (inactive) and the inhibition under setting [2] came to 14.7%.

Take `Cc1nn(-c2nc3ccccc3[nH]2)c(N)c1-c1ccccc1`: the inhibition is, setting by setting: under setting [1], 50.6% (active); under setting [2], 84.2%.

Regarding `CC(C)(C)c1ccc(C(=O)Nc2cccc(NC(=O)c3cccs3)c2)cc1`, the inhibition by setting is: under setting [1], 0.571% (inactive); under setting [2], 22.7%.

`CCCOC(=O)CSc1nnc(-c2cc(OC)c(OC)c(OC)c2)o1`: the inhibition by setting is: under setting [1], 71.2% (active); under setting [2], 87.3%.

Take `COC(=O)C(CC(C)C)NC(=O)/C=C/c1ccc(Cl)cc1` (stereo not given): the inhibition is 53.1% (active) under setting [1] and 45.8% under setting [2].

Source of the values: PubChem BioAssay AID1259417 (TB Discovery Research, Infectious Disease Research Institute, 2018).
